In PubChem BioAssay (NCI):
This is part of a sample that, as a whole, favours compounds with a hit. Of some 83,000 tested, about 20% had one in any assay.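 96-well plates, one dose, 48 hours. Percent growth reported; active if below 10.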 Values without a mark were called inactive. The source made the active and inactive calls.

These compounds were tested on SR leukemia (assay: NCI-60 one-dose screen, 48 h (100 = growth as untreated, 0 = no growth, -100 = all killed)). Details: 10 µM unless noted.

`CC(C)c1[nH]ncc1-c1nc2ccc3[nH]ncc3c2c2c1CCCC2` was tested, and the growth was 6.47% (active).
In the case of `CCCCN(CCCC)CCCN=c1nc2c(c(N)n1-c1ccccc1)c(=S)n(-c1ccccc1)c(=S)n2-c1ccccc1`, the growth is reported as -65.2% (active).
With `O=C(/C=C/c1ccccc1)C(Br)C(Br)c1ccccc1` (stereo not given) the growth was -28% (active).

In order of falling growth:
1. N#Cc1nc(-c2ccc(Cl)cc2)cc(-c2ccc(Nc3nc(N4CCCCC4)nc(N4CCCCC4)n3)cc2)c1N  105%
2. COc1ccc(/C(=C\c2cc(OC)c(OC)c(OC)c2)C(=O)N2CCNCC2)cc1  94.6%
3. COc1ccc(/C=C2\N=C(c3cccnc3)N(c3ccccc3)NC2=O)cc1  92.7%
4. COc1ccc(-n2nc(C(=O)NCC(=O)Nc3nc4cc(OC)ccc4s3)c3ccccc3c2=O)cc1  86.8%
5. COc1ccc(Nc2ncccc2C(=O)NCc2cn(Cc3cc(OC)cc(OC)c3)nn2)cc1  84.8%
6. CC(=O)c1ccc(Nc2nc(Cl)nc(Oc3c(Cl)cccc3Cl)n2)cc1  82.3%
7. CCN(CC)CCCCCCCNc1cc(OC)cc2c(C)ccnc12  73.2%
8. CN(C)c1ccc(C(c2ccccc2)c2ccc(N(C)C)cc2)cc1  68.2%
9. Cc1cc(-c2nnc(/C=C/c3ccc4c(c3)OCO4)o2)n[nH]1  18.7%
10. COc1ccc(Sc2[nH]c(C=O)c3ccccc23)cc1  16.6%
11. CCCc1n(Cc2ccc3ccccc3n2)cc[n+]1Cc1ccc2ccccc2n1  13%
12. COc1cc2nccc(Oc3ccc(NC(=O)C4(C(=O)Nc5ccc(F)cc5)CC4)cc3)c2cc1Oc1ccc(N)cn1  11.9%
